The results in this text go back to PubChem BioAssay.

A word on the viability: it is a read-out of living cells in per cent, often relative to untreated cells.

The source made the active and inactive calls.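 Rule for the calls: active = Her2 level under about 52% in both replicate screens, with viability over 70% of control (limit read from the data); inconclusive = Her2 under the limit in one screen only, or viability under 70%; inactive = Her2 level above the set limit.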

Chain of Receptor tyrosine-protein kinase erbB-2 (Homo sapiens) (P04626 whole entry, looked up): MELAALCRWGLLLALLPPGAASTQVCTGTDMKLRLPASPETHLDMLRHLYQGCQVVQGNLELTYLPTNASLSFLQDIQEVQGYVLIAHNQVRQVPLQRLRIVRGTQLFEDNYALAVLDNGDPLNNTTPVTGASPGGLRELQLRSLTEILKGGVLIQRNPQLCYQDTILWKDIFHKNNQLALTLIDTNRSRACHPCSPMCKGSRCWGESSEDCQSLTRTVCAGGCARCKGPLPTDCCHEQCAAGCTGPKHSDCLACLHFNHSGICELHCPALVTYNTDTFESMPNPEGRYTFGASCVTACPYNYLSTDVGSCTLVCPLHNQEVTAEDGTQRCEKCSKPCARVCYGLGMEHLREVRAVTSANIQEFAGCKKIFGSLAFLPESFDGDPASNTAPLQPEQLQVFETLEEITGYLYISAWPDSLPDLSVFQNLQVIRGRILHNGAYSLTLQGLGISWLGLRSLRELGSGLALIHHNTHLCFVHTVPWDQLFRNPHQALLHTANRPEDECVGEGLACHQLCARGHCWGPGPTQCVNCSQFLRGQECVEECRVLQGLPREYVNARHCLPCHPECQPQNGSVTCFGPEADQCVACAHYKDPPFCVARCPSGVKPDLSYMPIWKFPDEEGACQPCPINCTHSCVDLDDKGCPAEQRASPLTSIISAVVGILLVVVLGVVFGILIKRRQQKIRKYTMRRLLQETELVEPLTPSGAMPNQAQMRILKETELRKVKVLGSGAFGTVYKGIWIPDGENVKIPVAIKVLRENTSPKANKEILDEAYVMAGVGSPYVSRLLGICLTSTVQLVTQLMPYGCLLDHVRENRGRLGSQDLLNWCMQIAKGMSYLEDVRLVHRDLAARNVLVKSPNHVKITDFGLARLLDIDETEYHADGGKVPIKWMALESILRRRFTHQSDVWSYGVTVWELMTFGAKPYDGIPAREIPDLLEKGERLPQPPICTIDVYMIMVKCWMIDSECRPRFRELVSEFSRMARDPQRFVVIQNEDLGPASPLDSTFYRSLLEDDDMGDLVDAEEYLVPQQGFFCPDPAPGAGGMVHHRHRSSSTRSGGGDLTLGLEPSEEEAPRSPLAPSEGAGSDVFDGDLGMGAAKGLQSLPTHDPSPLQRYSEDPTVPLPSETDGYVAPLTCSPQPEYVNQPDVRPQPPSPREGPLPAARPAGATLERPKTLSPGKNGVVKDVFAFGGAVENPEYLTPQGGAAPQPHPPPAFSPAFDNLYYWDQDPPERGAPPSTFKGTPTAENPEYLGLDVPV

System in the first assay: not listed separately
Nature of the assay: reducers of endogenous Her2 protein level, primary screen, SKBR3 breast tumor cells, AlphaScreen, ATP viability (AID 461).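 For Her2 level: lower value means less Her2 protein in the cells.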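 For viability: percent of carrier control wells set as 100% viability.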 The settings on record: 18-24 h, measured here: SKBR3 viability, ATP luminescence, at 10 µM.
For the molecule `Cn1c2c(c(=O)[nH]c1=O)C(NC(=O)c1ccco1)(C(F)(F)F)C(=O)N2` (stereo not given), the viability stood at 112%.

`c1ccc(CSCc2cn3ccsc3n2)cc1`: the viability stood at 93.5%.

With `CCCn1c(SCC(=O)Nc2cc(C)on2)nc2c1c(=O)n(C)c(=O)n2C`, the viability was 100%.

`CCN(CC)C(=O)C1CCC(CNS(=O)(=O)c2cccc3cccnc23)CC1` (stereo not given): the viability was found to be 92%.

With `CC(C)OC(=O)CSc1nnnn1-c1ccc2c(c1)OCCO2`, the viability was 99.5%.

With `Cc1ccc(OCC(=O)N2CCN(C(=O)CCC3CCCC3)CC2)cc1`, the viability was 104%.

Take `CC1(C)CC(=O)C(C=Nc2ccncc2)=C(O)C1`: the viability worked out at 96.5%.

For `CCCCN(CC)S(=O)(=O)N1CCC(C(=O)NCc2ccc(F)cc2)CC1`, the viability was determined as 97%.

As for `CCOC(=O)C1(C(=O)OCC)C(c2ccccc2)CC(O)N1C(C)=O` (stereo not given), the viability worked out at 116%.

As to `CCOc1ccccc1N(C(=O)c1ccco1)C(C(=O)NC1CCCC1)c1cccnc1` (stereo not given), the viability came to 84%.

As for `Cc1ccc(CNC(=O)C2CC(=O)OC23CCCC3)c(C)c1` (stereo not given), the viability was 86%.

With `Cc1ccc(-c2nnc(-c3ccc(Br)cc3)o2)o1`, the viability was 100%.

As for `COC(=O)CSc1nc2sc3c(c2c(=O)n1C1CCCCC1)CCN(C)C3`, the viability came out at 102%.

For `CCOC(=O)Cc1csc(NC(=O)CSc2nnc(C(C)C)n2CC)n1`, the viability came to 126%.

Consider `CCOC(=O)Cn1nnnc1CN(Cc1ccc(OC)cc1)Cc1cc2cc(C)cc(C)c2[nH]c1=O`, for which the viability was found to be 95%.

On to `CC(=O)CCc1ccc(OCCCCn2cncn2)cc1`, for which the viability is 113%.

Regarding `COc1ccc(CC(=O)OCn2nnc3ccccc3c2=O)cc1`, the viability is 101%.

In the case of `CC(=O)Nc1sc2c(c1C#N)CCCCC2`, the viability turned out to be 132%.

Take `Cc1ccccc1-c1nc(CS(=O)(=O)CC(=O)N(C)C2CCCCC2)c(C)o1`: the viability was 108%.

As to `COCCn1c(CN(Cc2ccccc2)Cc2ccccc2)nc2c1c(=O)n(C)c(=O)n2C`, the viability is 81%.

On to `Cn1c(SCc2ccccc2)nnc1C1CCCNC1` (stereo not given), for which the viability was 112%.

As to `COc1cccc(N(C(=O)c2ccco2)C(C(=O)NC2CCCC2)c2ccc(N(C)C)cc2)c1` (stereo not given), the viability was 98%.

Turning to `O=C(CCSc1ccccc1)Nc1ccc(S(=O)(=O)N2CCOCC2)cc1`, the viability was determined as 102%.

For the molecule `Cc1cc(Nc2ccccc2F)n2ncnc2n1`, the viability worked out at 101%.

As to `CCOP(=O)(c1ccc(N(C)C)cc1)C(O)c1c(Cl)cccc1Cl` (stereo not given), the viability was found to be 83%.

With `CCN1CCN(c2c(Cl)cccc2NC(=O)c2ccc3c(c2)OCCO3)CC1`, the viability worked out at 80%.

For the molecule `CC1CN(c2nc3ccccc3nc2C(C#N)C(=O)OC2CCCCC2)CC(C)O1` (stereo not given), the viability turned out to be 94%.

`CCOc1cc(NC(=O)c2ccccn2)c(OCC)cc1NC(=O)CC(C)C`: the viability stood at 74%.

Take `C(#Cc1ccccc1)Cn1nnc2ccccc21`: the viability was 80.5%.

Take `Cn1cccc1Cc1nnc(SCC(N)=O)n1-c1ccc(F)cc1`: the viability is 88%.

As to `Cn1c(=O)c2c(-c3ccncc3)c3c(nc2n(C)c1=O)-c1ccccc1C3=O`, the viability is 94%.

In the case of `CCCCOC(=O)CSc1nc2c(cc1C#N)C(=O)CC(C)(C)C2`, the viability came out at 87%.

For the molecule `COCCN(C(=O)CNC(=O)c1ccco1)C(C(=O)NC1CCCCC1)c1cccc(OC)c1` (stereo not given), the viability amounted to 96%.

`CCCCCn1c2nc3ccccc3nc2c2c(=O)n(CC(C)C)cnc21`: the viability turned out to be 116%.

Regarding `CCOC(=O)c1sc2nc(SCC#N)n(CCCN3CCCC3=O)c(=O)c2c1C`, the viability was 80.5%.

Regarding `COc1ccc(N2C(=O)C3C4C=CC(C4)C3C2=O)nn1` (stereo not given), the viability came out at 104%.

Turning to `Clc1cccc(-c2nn3c(Cn4cnc5ccccc54)nnc3s2)c1`, the viability was 94.5%.

With `O=C(O)C1CCCN1c1ncnc2c1oc1ccccc12` (stereo not given), the viability is 101%.

With `O=C(NCCSCc1ccco1)Nc1cccc(Cl)c1`, the viability amounted to 83.5%.

In the case of `CCSc1nc2c(c(=O)n(C)c(=O)n2C)n1Cc1ccc(Cl)cc1`, the viability turned out to be 70.5%.

A further assay concerns the target Receptor tyrosine-protein kinase erbB-2 (Homo sapiens) (UniProt P04626). Described as above. The conditions noted are these: 18-24 h, at 10 µM, stronger effect = lower value.
Consider `Cn1c2c(c(=O)[nH]c1=O)C(NC(=O)c1ccco1)(C(F)(F)F)C(=O)N2` (stereo not given), for which the Her2 level is 118% (inactive).

Take `c1ccc(CSCc2cn3ccsc3n2)cc1`: the Her2 level is 95.5% (inactive).

In the case of `CCCn1c(SCC(=O)Nc2cc(C)on2)nc2c1c(=O)n(C)c(=O)n2C`, the Her2 level was 118% (inactive).

Consider `CCN(CC)C(=O)C1CCC(CNS(=O)(=O)c2cccc3cccnc23)CC1` (stereo not given), for which the Her2 level is 97% (inactive).

In the case of `CC(C)OC(=O)CSc1nnnn1-c1ccc2c(c1)OCCO2`, the Her2 level was 84.5% (inactive).

Take `Cc1ccc(OCC(=O)N2CCN(C(=O)CCC3CCCC3)CC2)cc1`: the Her2 level is 93.5% (inactive).

Take `CC1(C)CC(=O)C(C=Nc2ccncc2)=C(O)C1`: the Her2 level is 93% (inactive).

Take `CCCCN(CC)S(=O)(=O)N1CCC(C(=O)NCc2ccc(F)cc2)CC1`: the Her2 level was 113% (inactive).

`CCOC(=O)C1(C(=O)OCC)C(c2ccccc2)CC(O)N1C(C)=O` (stereo not given): the Her2 level was 95% (inactive).

For the molecule `CCOc1ccccc1N(C(=O)c1ccco1)C(C(=O)NC1CCCC1)c1cccnc1` (stereo not given), the Her2 level was 104% (inactive).

For the molecule `Cc1ccc(CNC(=O)C2CC(=O)OC23CCCC3)c(C)c1` (stereo not given), the Her2 level is 100% (inactive).

On to `Cc1ccc(-c2nnc(-c3ccc(Br)cc3)o2)o1`, for which the Her2 level is 93.5% (inactive).

Consider `COC(=O)CSc1nc2sc3c(c2c(=O)n1C1CCCCC1)CCN(C)C3`, for which the Her2 level was 75.5% (inactive).

With `CCOC(=O)Cc1csc(NC(=O)CSc2nnc(C(C)C)n2CC)n1`, the Her2 level was 86% (inactive).

Turning to `CCOC(=O)Cn1nnnc1CN(Cc1ccc(OC)cc1)Cc1cc2cc(C)cc(C)c2[nH]c1=O`, the Her2 level was 105% (inactive).

`CC(=O)CCc1ccc(OCCCCn2cncn2)cc1`: the Her2 level was 105% (inactive).

On to `COc1ccc(CC(=O)OCn2nnc3ccccc3c2=O)cc1`, for which the Her2 level was 86% (inactive).

Turning to `CC(=O)Nc1sc2c(c1C#N)CCCCC2`, the Her2 level was 113% (inactive).

Take `Cc1ccccc1-c1nc(CS(=O)(=O)CC(=O)N(C)C2CCCCC2)c(C)o1`: the Her2 level is 104% (inactive).

Take `COCCn1c(CN(Cc2ccccc2)Cc2ccccc2)nc2c1c(=O)n(C)c(=O)n2C`: the Her2 level was 96% (inactive).

Consider `Cn1c(SCc2ccccc2)nnc1C1CCCNC1` (stereo not given), for which the Her2 level is 106% (inactive).

As for `COc1cccc(N(C(=O)c2ccco2)C(C(=O)NC2CCCC2)c2ccc(N(C)C)cc2)c1` (stereo not given), the Her2 level was 92.5% (inactive).

For the molecule `O=C(CCSc1ccccc1)Nc1ccc(S(=O)(=O)N2CCOCC2)cc1`, the Her2 level was 83.5% (inactive).

For `Cc1cc(Nc2ccccc2F)n2ncnc2n1`, the Her2 level is 97.5% (inactive).

As for `CCOP(=O)(c1ccc(N(C)C)cc1)C(O)c1c(Cl)cccc1Cl` (stereo not given), the Her2 level is 87.5% (inactive).

In the case of `CCN1CCN(c2c(Cl)cccc2NC(=O)c2ccc3c(c2)OCCO3)CC1`, the Her2 level was 84.5% (inactive).

Take `CC1CN(c2nc3ccccc3nc2C(C#N)C(=O)OC2CCCCC2)CC(C)O1` (stereo not given): the Her2 level is 97% (inactive).

Take `CCOc1cc(NC(=O)c2ccccn2)c(OCC)cc1NC(=O)CC(C)C`: the Her2 level was 102% (inactive).

On to `C(#Cc1ccccc1)Cn1nnc2ccccc21`, for which the Her2 level is 86.5% (inactive).

Turning to `Cn1cccc1Cc1nnc(SCC(N)=O)n1-c1ccc(F)cc1`, the Her2 level was 94.5% (inactive).

Turning to `Cn1c(=O)c2c(-c3ccncc3)c3c(nc2n(C)c1=O)-c1ccccc1C3=O`, the Her2 level was 104% (inactive).

For the molecule `CCCCOC(=O)CSc1nc2c(cc1C#N)C(=O)CC(C)(C)C2`, the Her2 level is 86% (inactive).

As for `COCCN(C(=O)CNC(=O)c1ccco1)C(C(=O)NC1CCCCC1)c1cccc(OC)c1` (stereo not given), the Her2 level is 103% (inactive).

For the molecule `CCCCCn1c2nc3ccccc3nc2c2c(=O)n(CC(C)C)cnc21`, the Her2 level is 103% (inactive).

Turning to `CCOC(=O)c1sc2nc(SCC#N)n(CCCN3CCCC3=O)c(=O)c2c1C`, the Her2 level is 73% (inactive).

`COc1ccc(N2C(=O)C3C4C=CC(C4)C3C2=O)nn1` (stereo not given): the Her2 level was 106% (inactive).

With `Clc1cccc(-c2nn3c(Cn4cnc5ccccc54)nnc3s2)c1`, the Her2 level is 82.5% (inactive).

In the case of `O=C(O)C1CCCN1c1ncnc2c1oc1ccccc12` (stereo not given), the Her2 level is 92% (inactive).

Consider `O=C(NCCSCc1ccco1)Nc1cccc(Cl)c1`, for which the Her2 level was 95% (inactive).

On to `CCSc1nc2c(c(=O)n(C)c(=O)n2C)n1Cc1ccc(Cl)cc1`, for which the Her2 level is 71% (inactive).
